Assay results from PubChem BioAssay (NCATS).
Where “and” joins values, the source holds several entries; their conditions need not be identical. Identical values can stand only once. Records with an inconclusive call do not appear. Unmarked numbers belong to inactive results. Calls follow the shape of the dose curve; as a rule, active = well fitted curve in either direction with a large enough effect (not every such curve was filed as active); inconclusive = small, poorly fitted or top-dose-only effect, or another doubt; inactive = flat fitted curve, though single readings scatter.

Assay: Stat Signaling Pathway (AID 446);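 also: ME-180 cervical cancer cells given 40 pM IL-6 alongside compound; SIE-controlled beta-lactamase reporter measured as 460/530 nm FRET emission ratio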
Conditions: ME-180 SIE beta-lactamase reporter, IL-6 stimulated, 5 h; at 17.2 µM (top of the series)
How it was run: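 Screening format detects activators and inhibitors alike: ME-180 SIE-bla cells stimulated at 40 pM IL-6 for 5 hrs with compound, then dual-emission beta-lactamase read at 405 nm excitation.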
% is scaled to controls: 0 for no effect and ±100 for the full control effect.

Structure (SMILES)	activity, negative = inhibition
CCCCCCC[N+](CC)(CC)CCCCc1ccc(Cl)cc1	-5.02%
CC(C)(Oc1ccc(Cl)cc1)C(=O)O	-4.02%
C/C=C(/C(=C/C)c1ccc(O)cc1)c1ccc(O)cc1	-10.4%
O=C1c2ccccc2C(=O)C1c1ccccc1	3.06%
CC(=O)O[C@H]1C[C@@H]2CC[C@@H]3[C@H](CC[C@@]4(C)[C@H]3C[C@H]([N+]3(C)CCCCC3)[C@@H]4OC(C)=O)[C@@]2(C)C[C@@H]1[N+]1(C)CCCCC1	10.1%
CC(=O)OCC(=O)[C@@]1(O)CC[C@H]2[C@@H]3CCC4=CC(=O)C=C[C@]4(C)[C@H]3[C@@H](O)C[C@@]21C	-3.24%
NC(=NCCCCCCN=C(N)/N=C(\N)Nc1ccc(Cl)cc1)/N=C(\N)Nc1ccc(Cl)cc1	-5.46%
CCCCOc1ccc(OCCCN2CCOCC2)cc1	-0.87% and 12.1%
COc1ccc(CCN2CCC(Nc3nc4ccccc4n3Cc3ccc(F)cc3)CC2)cc1	-11% and -15.4%
C[C@@H]1C[C@H]2[C@@H]3CCC4=CC(=O)C=C[C@]4(C)[C@@]3(F)[C@@H](O)C[C@]2(C)[C@H]1C(=O)CO	1.17%
CN(C)CCOc1ccccc1Cc1ccccc1	-3.49%
CC(C)N=C(N)/N=C(\N)Nc1ccc(Cl)cc1	-2.15%
c1ccc(-c2ccc(C(c3ccccc3)n3ccnc3)cc2)cc1 (stereo not drawn)	-24.4%
CC(CCc1ccccc1)NCC(O)c1ccc(O)c(C(N)=O)c1 (stereo not drawn)	9.7%
O=C1OC(c2ccc(O)cc2)(c2ccc(O)cc2)c2ccccc21	-16.8%
C[C@H](CCC(=O)O)[C@H]1CC[C@H]2[C@@H]3C(=O)C[C@@H]4CC(=O)CC[C@]4(C)[C@H]3CC(=O)[C@]12C	1.08%
CCCCC(=O)O[C@]1(C(=O)CO)CC[C@H]2[C@@H]3CCC4=CC(=O)CC[C@]4(C)[C@H]3[C@@H](O)C[C@@]21C	-12.8%
CN1CCC(=C2c3ccccc3Sc3ccccc32)CC1	-4.56%
